# Laboratory results taken from PubChem BioAssay (NCATS).
# “And” between values parts separate entries of the source, which are not always exact repeats. Identical values can stand only once. Records with an inconclusive call do not appear. Entries that show only a call come without a potency. The source made the active and inactive calls. The call rests on the fitted dose curve; in most records, active means well fitted curve in the direction sought with a large enough effect; inconclusive means small, poorly fitted or top-dose-only effect, or another doubt; inactive means no such curve, though single readings can be large; an effect the other way counts as inactive or inconclusive.
# Tested on: WaGa
# Assay: qHTS assay to identify novel small-molecules to repurpose for Merkel cell carcinoma treatment (AID 1296009); further: nearly all actives have a fitted effect of over 60% in size
# Conditions: MCC and control cell lines, CellTiter-Glo viability, 72 h; series mostly up to 46 µM
# In short: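 After compound transfer in DMSO, plates were kept 72 hr at 37 degree celsius. Luminescent ATP signal from CellTiter-Glo served as viability measure, normalized against DMSO and no-cell controls.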
# Potency means the concentration at half of the fitted maximal effect.
row,Structure (SMILES),Potency
1,Cc1ccc(NC(=O)c2cccc(C(C)(C)C#N)c2)cc1Nc1ccc2ncn(C)c(=O)c2c1,inactive
2,COc1ccc(C2=N[C@H](c3ccc(Cl)cc3)[C@H](c3ccc(Cl)cc3)N2C(=O)N2CCNC(=O)C2)c(OC(C)C)c1,2.96 µM (active)
3,CC(C)C[C@H](NC(=O)[C@@H](O)[C@H](N)Cc1ccccc1)C(=O)O,inactive
4,O=c1[nH]c(-c2ccc(C(F)(F)F)cc2)nc2c1CSCC2,inactive
5,N#CC[C@H](C1CCCC1)n1cc(-c2ncnc3[nH]ccc23)cn1,inactive
6,Cn1cnc([N+](=O)[O-])c1Sc1ncnc2nc[nH]c12,1.91 µM (active)
7,CCc1cc(Nc2nccc(-c3c(-c4ccc(OC)c(C(=O)Nc5c(F)cccc5F)c4)nc4ccccn34)n2)c(OC)cc1N1CCC(N2CCN(S(C)(=O)=O)CC2)CC1,inactive
8,Nc1nc2[nH]cc(CCc3ccc(C(=O)N[C@@H](CCC(=O)O)C(=O)O)cc3)c2c(=O)[nH]1,2.35 µM (active)
9,Cc1cc(-c2ccc(CC(=O)Nc3ccc(-c4cccnc4)cc3)cc2)ccn1,inactive
10,C#Cc1cccc(Nc2ncnc3cc(OCCOC)c(OCCOC)cc23)c1,29.6 µM (active)
11,c1ccc(-c2nn3c(c2-c2ccnc4cc(OCCN5CCOCC5)ccc24)CCC3)nc1,14.8 µM (active)
12,CS(=O)(=O)c1cccc(CNc2nc(Nc3ccc4c(c3)CCC(=O)N4)ncc2C(F)(F)F)c1,16.6 µM (active)
13,CCOc1ccn(-c2ccc(F)cc2)c(=O)c1C(=O)Nc1ccc(Oc2ccnc(N)c2Cl)c(F)c1,inactive
14,CNCc1ccc(-c2[nH]c3cc(F)cc4c3c2CCNC4=O)cc1,inactive
15,Nc1nccc(-c2ccc3noc(-c4ccc(Cl)cc4)c3c2)n1,inactive
16,CCCS(=O)(=O)Nc1ccc(F)c(C(=O)c2c[nH]c3ncc(Cl)cc23)c1F,inactive
17,Cc1ccc(-n2nc(C(C)(C)C)cc2NC(=O)Nc2ccc(OCCN3CCOCC3)c3ccccc23)cc1,inactive
18,Cc1c(CN2CCN(C(=O)C(C)C)CC2)sc2c(N3CCOCC3)nc(-c3cnc(N)nc3)nc12,inactive

# Tested on: C33A
# Assay: Primary qHTS to identify gynecologic anti-cancer compounds using libraries of approved drugs and bioactive compounds (AID 1345084); further: nearly all actives have a fitted effect of over 55% in size
# Conditions: Gynecologic cancer cell panel viability, ATPlite luminescence, 48 h; series mostly up to 57.5 µM
# In short: (§1)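 In this quantitative HTS, cell killing is estimated from loss of ATP-dependent luciferase light. Cells see five compound concentrations over a 48 h exposure.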
row,Structure (SMILES),Potency
1,CCc1cncnc1N1CCN(Cc2nc3ccc(C(F)(F)F)cc3[nH]2)CC1,inactive
2,N#CC[C@H](C1CCCC1)n1cc(-c2ncnc3[nH]ccc23)cn1,inactive
3,Cn1cnc([N+](=O)[O-])c1Sc1ncnc2nc[nH]c12,8.91 µM (active) and 7.94 µM (active)
4,O=C(NOC[C@H](O)CO)c1ccc(F)c(F)c1Nc1ccc(I)cc1F,inactive
5,CCC(C)(C)C(=O)O[C@H]1C[C@@H](C)C=C2C=C[C@H](C)[C@H](CC[C@@H]3C[C@@H](O)CC(=O)O3)[C@H]21,inactive
6,CCc1cc(Nc2nccc(-c3c(-c4ccc(OC)c(C(=O)Nc5c(F)cccc5F)c4)nc4ccccn34)n2)c(OC)cc1N1CCC(N2CCN(S(C)(=O)=O)CC2)CC1,inactive
7,COc1ccccc1[C@H](c1cccc2ccccc12)[C@@](C)(C#N)C(=O)N1CCC(c2cccc(C(F)(F)F)c2)CC1,inactive
8,C#Cc1cccc(Nc2ncnc3cc(OCCOC)c(OCCOC)cc23)c1,inactive
9,COc1cccc2cc(-c3nc(C4CCC(C(=O)O)CC4)n4ncnc(N)c34)[nH]c12 (stereo unspecified),7.94 µM (active)
10,Cc1cc(Nc2nc(N[C@@H](C)c3ncc(F)cn3)ncc2Cl)n[nH]1,inactive
11,Nc1nc2c(ncn2COCCO)c(=O)[nH]1,inactive
12,CS(=O)(=O)c1cccc(CNc2nc(Nc3ccc4c(c3)CCC(=O)N4)ncc2C(F)(F)F)c1,inactive
13,CCOc1ccn(-c2ccc(F)cc2)c(=O)c1C(=O)Nc1ccc(Oc2ccnc(N)c2Cl)c(F)c1,inactive
14,CC1(C)CNc2cc(NC(=O)c3cccnc3NCc3ccncc3)ccc21,inactive
15,N[C@@H]1CONC1=O,inactive
16,CNCc1ccc(-c2[nH]c3cc(F)cc4c3c2CCNC4=O)cc1,inactive
17,NC[C@H](O)c1ccc(O)c(O)c1,inactive
18,CCCS(=O)(=O)Nc1ccc(F)c(C(=O)c2c[nH]c3ncc(Cl)cc23)c1F,inactive
19,Cc1ccc(-n2nc(C(C)(C)C)cc2NC(=O)Nc2ccc(OCCN3CCOCC3)c3ccccc23)cc1,inactive
20,O=C(O)CCc1ccc(NCc2cccc(Oc3ccccc3)c2)cc1,inactive
21,Oc1ccc(C2CNCCc3c2cc(O)c(O)c3Cl)cc1 (stereo unspecified),inactive

# Tested on: CAOV3
# Assay: as above
# Conditions: Gynecologic cancer cell panel viability, ATPlite luminescence, 48 h; series mostly up to 57.5 µM
# In short: as §1
row,Structure (SMILES),Potency
1,N#CC[C@H](C1CCCC1)n1cc(-c2ncnc3[nH]ccc23)cn1,inactive
2,Cn1cnc([N+](=O)[O-])c1Sc1ncnc2nc[nH]c12,inactive
3,CCC(C)(C)C(=O)O[C@H]1C[C@@H](C)C=C2C=C[C@H](C)[C@H](CC[C@@H]3C[C@@H](O)CC(=O)O3)[C@H]21,inactive
4,Cc1oncc1C(=O)Nc1ccc(C(F)(F)F)cc1,12.6 µM (active)
5,Nc1nc2c(ncn2COCCO)c(=O)[nH]1,inactive
6,N[C@@H]1CONC1=O,inactive
7,NC[C@H](O)c1ccc(O)c(O)c1,inactive
